Test [1] can be described thus: compounds binding Alexa647 anti-His antibody – biochemical, small-molecule microarray, 635 nm fluorescence, artefact control for SMM control protein annotation, primary screen (AID 1128).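 Note: score merges feature fluorescence with signal-to-noise for each printed compound spot.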 Particulars: higher = more signal.
Test [2] deals with Human papillomavirus type 1a E7 protein (residues 1-88). Description: HPV1a E7 small-molecule binders, primary screen, biochemical, small-molecule microarray, residues 1-88, 635 nm (AID 1129). Conditions: small-molecule microarray binding, fluorescence 635 nm; higher = more signal.
The target of test [3] is Focal adhesion kinase 1 (Homo sapiens) (UniProt Q05397). As to the kind of experiment: PTK2 protein binding on printed compound slides – biochemical, small-molecule microarray, 635/667 nm fluorescence, BSA, DTT, primary screen (AID 1130).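 Note: composite of spot emission at 667 nm and signal to noise over triplicate slides.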 Conditions: 635 nm fluorescence, higher = more signal.
For test [4], the system named is Fibrinogen (Alexa647-labelled). As to the kind of experiment: Alexa647-fibrinogen binding to printed small molecules – biochemical, small-molecule microarray, 635/667 nm fluorescence, artefact control for SMM control-protein annotation, profiling panel (AID 1131).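 Note: z-score merges 667 nm fluorescence with per-spot signal-to-noise over triplicate slides.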 Particulars: fibrinogen-A647 binding fluorescence, higher = more signal.
The target of test [5] is Follistatin (Homo sapiens) (UniProt P19883). As to the kind of experiment: FST protein binding to printed compounds – biochemical, small-molecule microarray, 635/667 nm fluorescence, primary screen (AID 1132). Particulars: 635 nm fluorescence, higher = more signal.
Test [6] deals with Fibroblast growth factor 2 (Homo sapiens) (UniProt P09038). As to the kind of experiment: basic fibroblast growth factor binding to printed compounds – biochemical, small-molecule microarray, 635/667 nm fluorescence, primary screen (AID 1133). Conditions: FGF2, fluorescence 635/667, higher = more signal.
Test [7] can be described thus: JC-1 mitochondrial potential readout, lung cancer cells – cell-based, A549, JC-1 fluorescence, basal, 24 h, 100 nL, profiling panel (AID 1138).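 Note: A549 lung adenocarcinoma cells under basal conditions with no added stimulus; test concentration not given here.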 Particulars: higher = more signal.
Test [8] concerns Lefty1. Description: Lefty1 protein binding to printed compounds – biochemical, small-molecule microarray, 635/667 nm fluorescence, primary screen (AID 1139). Particulars: fluorescence 635/667, higher = more signal.
Test [9] relates to wheat germ agglutinin (Triticum aestivum), Alexa647-labelled. As to the kind of experiment: Alexa647-WGA lectin binding to printed small molecules – biochemical, small-molecule microarray, 635/667 nm fluorescence, artefact control for SMM control-protein annotation, profiling panel (AID 1140).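 Note: score merges 667 nm feature emission with signal to noise over triplicate slides.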 Conditions: WGA-A647 binding, 635 nm fluorescence, higher = more signal.
Test [10] has as its target Luciferin 4-monooxygenase (Photinus pyralis) (UniProt P08659). Description: inhibition of purified Photinus pyralis luciferase – biochemical, luminescence, purified enzyme, 2006 set, primary screen (AID 1141).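 Note: cell-free assay with purified firefly luciferase at 100 ng per well in PBS; test concentration not given here.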 Conditions: purified firefly luciferase, SteadyGlo luminescence, 30 min; higher = more signal, called active from +8 up or from −8 down.
Test [11] deals with Wnt5a (protein binding on small-molecule microarray). As to the kind of experiment: small molecules binding Wnt5a protein – biophysical, small-molecule microarray, 635/667 nm fluorescence, primary screen (AID 1142).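 Note: fluorescence read at 667 nm with signal to noise per printed feature.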 Conditions: 635 nm fluorescence, higher = more signal.
Test [12] is described as follows: ATP-based viability of Huh7 replicon cells – cell-based, CellTiter-Glo luminescence, basal, 48 h, cytotoxicity control for HCV replication inhibitor project, primary screen (AID 1143).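 Note: Huh7 hepatoma cells carrying a hepatitis C replication reporter with no stimulus; test concentration not given here.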 Conditions: higher = more signal, called active from +8 up or from −8 down.
The nature of test [13]: Pseudomonas biofilm growth suppression – PAO1 strain, BacTiter-Glo luminescence, LB-PBS, primary screen (AID 1144). Conditions: P. aeruginosa PAO1 biofilm, 12 h, higher = more signal.
Test [14] can be described thus: basal CRE-LacZ reporter activity in PC12 – cell-based, unstimulated, primary screen (AID 1145). Conditions: no forskolin, luminescence, 4.5 h, higher = more signal, called active from +8 up or from −8 down.
The nature of test [15]: forskolin-driven CRE-LacZ activity in PC12 – cell-based, CRE-LacZ reporter, forskolin-stimulated, primary screen (AID 1146).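 Note: PC12 cells with 6xCRE LacZ reporter stimulated by forskolin 10 µM; beta-galactosidase reporter signal reflecting CREB driven transcription.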 Conditions: luminescence, 4.5 h, higher = more signal, called active from +8 up or from −8 down.
In test [16] the target is Streptavidin (Streptomyces avidinii) (UniProt P22629). Description: compounds binding control protein streptavidin – biophysical, small-molecule microarray, 635/667 nm fluorescence, artefact control for SMM compound annotation, primary screen (AID 1147).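 Note: signal reflects streptavidin binding to arrayed compounds as a control protein.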 Conditions: higher = more signal.
Test [17] in a line: probe aInhba binding on compound microarray – biochemical, small-molecule microarray, 635/667 nm fluorescence, primary screen (AID 1148).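 Note: score merges 667nm spot fluorescence with signal-to-noise for antibody binding to printed compounds.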 Conditions: higher = more signal.
Test [18] addresses Torsin-1A (Homo sapiens) (UniProt O14656). As to the kind of experiment: TOR1A wild-type binding on microarray – cell lysate, small-molecule microarray, lysate, 635/667 nm, primary screen (AID 1149). Conditions: COS7 hTOR1A-WT lysate, 635 nm fluorescence, higher = more signal.
Test [19] has the same target. As to the kind of experiment: torsin A mutant lysate binding on microarrays – cell lysate, small-molecule microarray, COS7 lysate, 635/667 nm fluorescence, primary screen (AID 1150).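 Note: score pools 667 nm emission and signal to noise measuring lysate protein binding.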 Particulars: COS7 hTOR1A mutant lysate, 635 nm fluorescence, higher = more signal.
For test [20], the system named is Sonic hedgehog protein (Shh). As to the kind of experiment: Sonic hedgehog microarray binding compounds – biochemical, small-molecule microarray, 635/667 nm fluorescence, primary screen (AID 1151).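 Note: Shh protein binding to compounds spotted on small-molecule microarray slides; score combines spot fluorescence intensity with signal-to-noise across triplicate slides.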 Conditions: 635 nm fluorescence, higher = more signal.

Calls of active or inactive are those of the source. Unless noted, the rule behind the calls is not given here.

Fibroblast growth factor 2 (Homo sapiens), sequence (P09038 whole entry, looked up): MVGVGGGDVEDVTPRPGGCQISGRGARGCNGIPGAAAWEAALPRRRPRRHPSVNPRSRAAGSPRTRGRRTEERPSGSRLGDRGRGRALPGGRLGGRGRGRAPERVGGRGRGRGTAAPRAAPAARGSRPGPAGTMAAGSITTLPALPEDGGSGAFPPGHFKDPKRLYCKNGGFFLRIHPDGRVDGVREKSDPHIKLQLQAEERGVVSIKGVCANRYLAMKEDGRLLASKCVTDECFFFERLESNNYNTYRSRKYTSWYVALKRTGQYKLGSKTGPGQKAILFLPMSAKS
Streptavidin (Streptomyces avidinii), sequence (P22629 whole entry, looked up): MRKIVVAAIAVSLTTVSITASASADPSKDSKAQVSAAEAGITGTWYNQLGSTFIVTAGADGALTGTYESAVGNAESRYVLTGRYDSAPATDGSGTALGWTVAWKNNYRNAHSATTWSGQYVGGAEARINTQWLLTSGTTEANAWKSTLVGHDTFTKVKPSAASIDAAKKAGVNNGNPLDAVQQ
Follistatin (Homo sapiens), sequence (P19883 whole entry, looked up): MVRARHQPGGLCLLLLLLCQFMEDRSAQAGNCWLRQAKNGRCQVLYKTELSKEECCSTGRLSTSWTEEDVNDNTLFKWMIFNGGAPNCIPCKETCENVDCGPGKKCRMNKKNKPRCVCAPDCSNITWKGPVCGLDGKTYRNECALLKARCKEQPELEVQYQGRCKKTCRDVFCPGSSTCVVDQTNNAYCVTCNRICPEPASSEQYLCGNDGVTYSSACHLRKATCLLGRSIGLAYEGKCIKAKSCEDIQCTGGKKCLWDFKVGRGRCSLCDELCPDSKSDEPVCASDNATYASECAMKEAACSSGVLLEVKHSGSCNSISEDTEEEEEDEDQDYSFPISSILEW
Torsin-1A (Homo sapiens), sequence (O14656 whole entry, looked up): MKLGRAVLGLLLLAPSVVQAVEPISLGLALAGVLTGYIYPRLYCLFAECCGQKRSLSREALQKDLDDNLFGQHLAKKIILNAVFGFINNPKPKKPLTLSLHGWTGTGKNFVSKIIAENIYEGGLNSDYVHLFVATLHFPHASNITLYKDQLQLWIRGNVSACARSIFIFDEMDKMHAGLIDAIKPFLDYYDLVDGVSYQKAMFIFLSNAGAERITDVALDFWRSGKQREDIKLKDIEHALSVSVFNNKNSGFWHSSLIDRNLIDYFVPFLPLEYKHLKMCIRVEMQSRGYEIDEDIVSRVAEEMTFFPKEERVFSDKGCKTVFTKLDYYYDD
Focal adhesion kinase 1 (Homo sapiens), sequence (Q05397 whole entry, looked up): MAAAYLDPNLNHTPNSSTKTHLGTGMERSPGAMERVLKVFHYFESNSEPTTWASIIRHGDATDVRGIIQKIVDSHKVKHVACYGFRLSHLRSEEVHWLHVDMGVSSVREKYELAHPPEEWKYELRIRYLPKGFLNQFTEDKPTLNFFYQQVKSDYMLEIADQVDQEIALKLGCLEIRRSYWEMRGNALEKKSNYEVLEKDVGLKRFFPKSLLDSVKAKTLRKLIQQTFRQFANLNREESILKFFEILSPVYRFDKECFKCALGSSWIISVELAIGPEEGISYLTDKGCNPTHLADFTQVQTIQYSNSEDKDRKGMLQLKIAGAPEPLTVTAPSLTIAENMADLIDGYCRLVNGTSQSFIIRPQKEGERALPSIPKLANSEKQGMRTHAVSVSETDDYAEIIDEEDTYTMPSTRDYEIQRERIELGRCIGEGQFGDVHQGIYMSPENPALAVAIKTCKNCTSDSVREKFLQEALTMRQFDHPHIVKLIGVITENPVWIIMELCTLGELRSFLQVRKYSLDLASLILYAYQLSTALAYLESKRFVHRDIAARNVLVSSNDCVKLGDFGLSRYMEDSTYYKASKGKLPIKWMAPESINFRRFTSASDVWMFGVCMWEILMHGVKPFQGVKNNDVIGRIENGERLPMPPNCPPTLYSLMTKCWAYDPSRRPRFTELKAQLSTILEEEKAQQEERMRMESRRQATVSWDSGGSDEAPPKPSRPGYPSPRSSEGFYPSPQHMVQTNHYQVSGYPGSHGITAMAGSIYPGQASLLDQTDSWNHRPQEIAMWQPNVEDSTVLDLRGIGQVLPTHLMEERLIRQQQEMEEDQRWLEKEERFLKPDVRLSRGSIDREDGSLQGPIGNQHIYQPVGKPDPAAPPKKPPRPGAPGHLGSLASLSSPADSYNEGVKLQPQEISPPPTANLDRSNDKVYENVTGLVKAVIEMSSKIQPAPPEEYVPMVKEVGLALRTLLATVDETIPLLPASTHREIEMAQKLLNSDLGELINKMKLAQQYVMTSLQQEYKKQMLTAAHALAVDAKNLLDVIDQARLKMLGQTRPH
Luciferin 4-monooxygenase (Photinus pyralis), sequence (P08659 whole entry, looked up): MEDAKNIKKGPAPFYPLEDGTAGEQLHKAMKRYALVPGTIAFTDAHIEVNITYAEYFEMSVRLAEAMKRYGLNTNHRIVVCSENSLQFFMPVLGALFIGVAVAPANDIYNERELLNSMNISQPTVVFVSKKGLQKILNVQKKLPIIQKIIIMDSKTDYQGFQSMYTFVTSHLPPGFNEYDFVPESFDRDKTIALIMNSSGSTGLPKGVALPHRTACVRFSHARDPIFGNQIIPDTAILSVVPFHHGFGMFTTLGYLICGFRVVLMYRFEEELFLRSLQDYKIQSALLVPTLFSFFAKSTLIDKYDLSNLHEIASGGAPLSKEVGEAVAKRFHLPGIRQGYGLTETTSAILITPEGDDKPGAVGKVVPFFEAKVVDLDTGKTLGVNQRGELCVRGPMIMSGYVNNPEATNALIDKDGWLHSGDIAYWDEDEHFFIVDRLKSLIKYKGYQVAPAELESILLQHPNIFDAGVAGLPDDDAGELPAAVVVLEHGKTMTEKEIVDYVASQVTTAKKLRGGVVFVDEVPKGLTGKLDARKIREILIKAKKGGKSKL

`[N-]=[N+]=NCc1ccccc1[C@H]1OC(c2ccc(OCCCO)cc2)=N[C@@]1(CCS(=O)(=O)c1ccccc1)C(=O)NCC(O)CO` (stereo not given in full): the composite z-score in test [1] was found to be 2.5; in test [2] it was 1.26; in test [3], 1.33; in test [4], 1.01; in test [5], 1.36; in test [6] it was 0.877. Besides, the composite z-score in [8] is -0.385; in test [9], 0.983; in test [11] it was 0.914; in [16], 1.2; in [17] it was 0.257; in [18], 0.662. Also, the figures for the composite z-score in test [19] and in test [20] were 1.41 and -0.276, respectively. The z-score was -1.22 in test [7]; -0.986 (inactive) in test [10]; -0.119 (inactive) in test [12]; -1.53 (inactive) in [13]; 1.99 (inactive) in test [14]; -0.75 (inactive) in test [15].
In the case of `CCCCC(O)C1C=CC2C(=O)N(c3ccccc3)C(=O)C2N1Nc1ccc(C(C)C)cc1` (stereo not given), the composite z-score was 0.236 in test [1]; 1.22 in test [2]; 0.536 in [3]; 1.01 in [4]; 0.967 in [5]; -0.138 in [6]. In addition, the composite z-score was 0.451 in test [8]; 0.394 in [9]; 0.261 in [11]; 0.486 in [16]; 0.341 in [17]; -0.149 in test [18]. In addition, the values for the composite z-score in [19] and in test [20] were 0.214 and -0.207, respectively. The z-score in [7] was -0.142; in test [10], -1.46 (inactive); in [12], -0.714 (inactive); in test [13], -0.905 (inactive); in test [14], 1.38 (inactive); in test [15], 0.232 (inactive).
For the compound `NC(=O)N1C(=O)C2C(C1=O)C1C=C(CCCO)C2C(c2cccs2)N1Cc1cccc(OC(F)(F)F)c1` (stereo not given), the composite z-score in test [1] was 2.83; in test [2], 0.416; in test [3] it was 0.192; in test [4], 0.692; in [5], 0.82; in test [6] it was -0.0701. For the same compound, the composite z-score in [8] was 0.672; in [9] it was 0.438; in [11] it was -0.0995; in test [16] it was 0.035; in [17] it was -0.114; in test [18], 0.726. Moreover, the values for the composite z-score in test [19] and in test [20] were 0.981 and 1.4, respectively. The z-score in [7] was 0.928; in test [10], -0.929 (inactive); in test [12], -2.32 (inactive); in test [13], 0.818 (inactive); in test [14] it was 0.0704 (inactive); in test [15], -0.461 (inactive).
With `CCOC(=O)C[C@H]1[C@H](OC(=O)c2ccc(C(=O)c3ccccc3)cc2)[C@@H](NC(=O)Cc2ccc(OC)cc2)c2cc(OCCCO)ccc2N1C(=O)c1ccccc1`, the composite z-score in [1] was 0.305; in test [2], 0.498; in test [3], 0.15; in [4] it was 0.157; in test [5], -0.17; in test [6], 0.23. Further, the composite z-score in test [8] was 0.162; in [9] it was -0.337; in test [11] it was 0.328; in test [16], 0.162; in test [17], -0.0762; in [18] it was 0.0313. The results for the composite z-score in [19] and in test [20] were 0.337 and 0.622, respectively. For the same compound, the z-score in [7] was 1.14; in [10], 0.449 (inactive); in test [12], -0.117 (inactive); in test [13], -0.0806 (inactive); in [14], 1.47 (inactive); in test [15], 0.926 (inactive).
In the case of `C=CCOC(=O)[C@H]1[C@@H]2C(=O)O[C@@H](c3ccccc3)[C@@H](c3ccccc3)N2[C@@H](c2ccc(OCCOC(=O)[C@H]3C[C@H]4C(=O)N[C@@H](CC(C)C)C(=O)N4[C@H]3c3cccc(OCCO)c3)cc2)[C@]12C(=O)Nc1ccc(I)cc12`, the composite z-score in [1] is 2; in [2] it was 1.18; in [3], 0.84; in test [4], 0.452; in test [5], 1.36; in [6], 1.71. For the same compound, the composite z-score in [8] was 1.22; in [9] it was 0.437; in test [11] it was 0.725; in test [16], 0.205; in test [17], -0.154; in test [18], 0.644. Further, the composite z-score stood at 0.908 in [19] and 1.73 in test [20]. Further, the z-score is -0.175 in test [7]; -1.48 (inactive) in test [10]; 0.0478 (inactive) in test [12]; 0.568 (inactive) in test [13]; 0.411 (inactive) in [14]; -0.368 (inactive) in test [15].
